± gives the uncertainty stated by the source.
system: FLX1; experiment: cell viability z-score within plate (CellTiter-Glo), mean of 3 biological replicates; higher = higher viability relative to plate (less growth inhibition); details: 2 µM; time (hr): 120
Experimental: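 FLX1 fibrolamellar carcinoma cells (DNAJB1-PRKACA fusion), 600 cells/well in 384-well plates, treated with a Selleck kinase inhibitor library (L1200) at 2 uM for 5 days (120 hr); viability by CellTiter-Glo. A z-score was computed within each plate and averaged over three biological replicates.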

SMILES | cell viability z-score within plate
CC(C)(C)c1cc(C=C(C#N)C#N)cc(C(C)(C)C)c1O [Tyrphostin 9] | 0.448 ± 0.24
CC(C)(C)c1cc(C=C(C#N)C#N)cc(Br)c1O | -0.784 ± 0.7
Cc1ccccc1-n1c(Cn2ncc3c(N)ncnc32)nc2cccc(C)c2c1=O | 0.16 ± 0.68
Cn1cc(C2=C(c3cn(C4CCN(Cc5ccccn5)CC4)c4ccccc34)C(=O)NC2=O)c2ccccc21 | -2.47 ± 0.57
CCN1CCN(C(=O)Cc2ccc(Nc3ncc(F)c(Nc4ccc(C(=O)Nc5ccccc5Cl)cc4)n3)cc2)CC1 [Aurora A Inhibitor I] | -0.367 ± 0.29
O=c1[nH]c2ccc(Cl)cc2c(N[C@@H]2CN3CCC2CC3)c1-c1nc2ccccc2[nH]1 | 0.562 ± 0.43
